In publication PMC12820563, “FoxP3 forms a head-to-head dimer in vivo and stabilizes its multimerization on adjacent microsatellites”:
The full ranking holds about 16,000 sequences; the median of “rpm ratio (pull-down/input)” is about 0.94, and the highest 2% start at about 1.7. The sample as a whole holds a higher share of the highest values than the screen did.

Biological target: T1, MBP-FoxP1dN (Mus musculus, UniProt P58462 326-579)
T1 sequence: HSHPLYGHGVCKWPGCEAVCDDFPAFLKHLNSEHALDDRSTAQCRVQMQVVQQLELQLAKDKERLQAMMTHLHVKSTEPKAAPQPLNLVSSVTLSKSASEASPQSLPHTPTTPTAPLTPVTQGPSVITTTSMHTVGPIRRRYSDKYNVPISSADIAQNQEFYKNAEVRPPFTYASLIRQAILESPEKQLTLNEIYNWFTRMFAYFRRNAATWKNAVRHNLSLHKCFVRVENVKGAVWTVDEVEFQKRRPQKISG
Assay: PD-seq (MBP pull-down with sequencing); 20 mM Tris-HCl pH 7.5, 100 mM NaCl, 1.5 mM MgCl2, 0.4 uM protein, 0.1 uM dsDNA library, 30 min, room temperature, amylose pull-down; high values mean tight binding
Conditions: protein: recombinant; tags: His6-MBP; chain copies: 2; dsDNA, one strand shown
Summary of the method: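 A degenerate double-stranded DNA library, filled in with Klenow, was added at 0.1 µM to 0.4 µM His6-MBP-tagged mouse FoxP3 or FoxP1 fragment lacking the N-terminus, expressed in E. coli. Incubation lasted 30 min at room temperature in Tris pH 7.5 buffer with NaCl and MgCl2, after which complexes were collected on amylose resin, washed three times, digested with proteinase K to free the DNA, barcoded by PCR and sequenced by Illumina. Binding is the pooled-replicate reads-per-million enrichment of pull-down over input.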

Sequence | binding signal
GATGATTGTTCTCCCAGCTGATGAATTCGAAGGATCGAGTAAACAAATTTTCCTAATCTTTCTGTTCAAGCGCCATCTAC | 0.845 RPM ratio (pull-down/input)
GATGATTGTTCTCCCAGCTGATGAATTATCTAAATCGAGTAAACAAATTTTCCTAATCTTTCTGTTCAAGCGCCATCTAC | 1.18 RPM ratio (pull-down/input)
GATGATTGTTCTCCCAGCTGATGAATTGTATTTATCGAGTAAACAAATTTTCCTAATCTTTCTGTTCAAGCGCCATCTAC | 2.72 RPM ratio (pull-down/input)
GATGATTGTTCTCCCAGCTGATGAATTTTTTATCTCGAGTAAACAAATTTTCCTAATCTTTCTGTTCAAGCGCCATCTAC | 0.997 RPM ratio (pull-down/input)
GATGATTGTTCTCCCAGCTGATGAATTTATTTTCTCGAGTAAACAAATTTTCCTAATCTTTCTGTTCAAGCGCCATCTAC | 1.77 RPM ratio (pull-down/input)
GATGATTGTTCTCCCAGCTGATGAATTAATAACCTCGAGTAAACAAATTTTCCTAATCTTTCTGTTCAAGCGCCATCTAC | 1 RPM ratio (pull-down/input)
GATGATTGTTCTCCCAGCTGATGAATTTTATCTGTCGAGTAAACAAATTTTCCTAATCTTTCTGTTCAAGCGCCATCTAC | 0.918 RPM ratio (pull-down/input)
GATGATTGTTCTCCCAGCTGATGAATTGTTACCTTCGAGTAAACAAATTTTCCTAATCTTTCTGTTCAAGCGCCATCTAC | 1.25 RPM ratio (pull-down/input)
GATGATTGTTCTCCCAGCTGATGAATTTTGCATTTCGAGTAAACAAATTTTCCTAATCTTTCTGTTCAAGCGCCATCTAC | 1.29 RPM ratio (pull-down/input)
GATGATTGTTCTCCCAGCTGATGAATTCCTATTTTCGAGTAAACAAATTTTCCTAATCTTTCTGTTCAAGCGCCATCTAC | 1.86 RPM ratio (pull-down/input)
GATGATTGTTCTCCCAGCTGATGAATTATTGATGTCGAGTAAACAAATTTTCCTAATCTTTCTGTTCAAGCGCCATCTAC | 1.85 RPM ratio (pull-down/input)
GATGATTGTTCTCCCAGCTGATGAATTAGACCTTTCGAGTAAACAAATTTTCCTAATCTTTCTGTTCAAGCGCCATCTAC | 0.881 RPM ratio (pull-down/input)
GATGATTGTTCTCCCAGCTGATGAATTATGTAAATCGAGTAAACAAATTTTCCTAATCTTTCTGTTCAAGCGCCATCTAC | 1.47 RPM ratio (pull-down/input)
GATGATTGTTCTCCCAGCTGATGAATTTTTTTCATCGAGTAAACAAATTTTCCTAATCTTTCTGTTCAAGCGCCATCTAC | 1.02 RPM ratio (pull-down/input)
GATGATTGTTCTCCCAGCTGATGAATTGCCCAGTTCGAGTAAACAAATTTTCCTAATCTTTCTGTTCAAGCGCCATCTAC | 0.931 RPM ratio (pull-down/input)
GATGATTGTTCTCCCAGCTGATGAATTAGTATTATCGAGTAAACAAATTTTCCTAATCTTTCTGTTCAAGCGCCATCTAC | 1.75 RPM ratio (pull-down/input)

Sequence | binding signal
GATGATTGTTCTCCCAGCTGATGAATTCGATCTATCGAGTAAACAAATTTTCCTAATCTTTCTGTTCAAGCGCCATCTAC | 0.885 RPM ratio (pull-down/input)
GATGATTGTTCTCCCAGCTGATGAATTATGATTGTCGAGTAAACAAATTTTCCTAATCTTTCTGTTCAAGCGCCATCTAC | 1.45 RPM ratio (pull-down/input)
GATGATTGTTCTCCCAGCTGATGAATTAAAAATGTCGAGTAAACAAATTTTCCTAATCTTTCTGTTCAAGCGCCATCTAC | 0.979 RPM ratio (pull-down/input)
GATGATTGTTCTCCCAGCTGATGAATTATTGCTATCGAGTAAACAAATTTTCCTAATCTTTCTGTTCAAGCGCCATCTAC | 1.3 RPM ratio (pull-down/input)
GATGATTGTTCTCCCAGCTGATGAATTTCTTATCTCGAGTAAACAAATTTTCCTAATCTTTCTGTTCAAGCGCCATCTAC | 0.829 RPM ratio (pull-down/input)
GATGATTGTTCTCCCAGCTGATGAATTACTACAATCGAGTAAACAAATTTTCCTAATCTTTCTGTTCAAGCGCCATCTAC | 1.55 RPM ratio (pull-down/input)
GATGATTGTTCTCCCAGCTGATGAATTGATGCCATCGAGTAAACAAATTTTCCTAATCTTTCTGTTCAAGCGCCATCTAC | 1.39 RPM ratio (pull-down/input)
GATGATTGTTCTCCCAGCTGATGAATTGACGCTTTCGAGTAAACAAATTTTCCTAATCTTTCTGTTCAAGCGCCATCTAC | 1.33 RPM ratio (pull-down/input)
GATGATTGTTCTCCCAGCTGATGAATTGAGAGTCTCGAGTAAACAAATTTTCCTAATCTTTCTGTTCAAGCGCCATCTAC | 0.741 RPM ratio (pull-down/input)
GATGATTGTTCTCCCAGCTGATGAATTCTATACATCGAGTAAACAAATTTTCCTAATCTTTCTGTTCAAGCGCCATCTAC | 1.08 RPM ratio (pull-down/input)
GATGATTGTTCTCCCAGCTGATGAATTGAGATCATCGAGTAAACAAATTTTCCTAATCTTTCTGTTCAAGCGCCATCTAC | 0.904 RPM ratio (pull-down/input)
GATGATTGTTCTCCCAGCTGATGAATTGGATTCTTCGAGTAAACAAATTTTCCTAATCTTTCTGTTCAAGCGCCATCTAC | 0.813 RPM ratio (pull-down/input)
GATGATTGTTCTCCCAGCTGATGAATTTTGAATATCGAGTAAACAAATTTTCCTAATCTTTCTGTTCAAGCGCCATCTAC | 1.07 RPM ratio (pull-down/input)
GATGATTGTTCTCCCAGCTGATGAATTGTTGATGTCGAGTAAACAAATTTTCCTAATCTTTCTGTTCAAGCGCCATCTAC | 2.27 RPM ratio (pull-down/input)
GATGATTGTTCTCCCAGCTGATGAATTTGAGTTATCGAGTAAACAAATTTTCCTAATCTTTCTGTTCAAGCGCCATCTAC | 1.04 RPM ratio (pull-down/input)
GATGATTGTTCTCCCAGCTGATGAATTTTATTTATCGAGTAAACAAATTTTCCTAATCTTTCTGTTCAAGCGCCATCTAC | 2.95 RPM ratio (pull-down/input)
